Screens: PubChem, National Center for Advancing Translational Sciences (NCATS)
TDP1 cell noCPT = qHTS for Inhibitors of human tyrosyl-DNA phosphodiesterase 1 (TDP1): qHTS in cells in absence of CPT | hit rate 15% among 420,000 | DT40 Tdp1-/- hTDP1 cells, no CPT, ATP luminescence, 48 h | Potency, µM (highest dose often 46.2 µM), for the others: at the top dose activity change, negative = growth inhibition, actives largely listed as inhibitors | AID 686978, 2013; further: nearly all actives have a fitted effect of over 55% in size
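Chicken DT40 Tdp1-/- cells stably complemented with human TDP1 were seeded at 400 cells/well with DMSO in place of 20 nM camptothecin. After compound pinning, cells grew at least 48 hr at 37 °C; viability read by CellTiter-Glo luminescence.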
ELG1 repair inh = ELG1-dependent DNA repair inhibition | HEK293T ELG1-luciferase reporter, luminescence, 16 h; DNA damage induced by 5-fluorouridine | Potency, µM (highest dose often 46.1 µM), without a hit: at the top dose activity change, negative = inhibition, hits mostly inhibitors | hit rate 2.3% among 330,000; further: nearly all actives have a fitted effect of over 55% in size
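In this reporter screen, reduction of luminescence relative to DMSO vehicle indicated activity. Compounds and 5-fluorouridine were added together to 2,000 cells per well, incubated for 16 hr at 37 °C, then developed with ONE-Glo.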
TDP1 cell CPT = DT40-hTDP1 cell growth loss with CPT; chicken DT40 Tdp1-/-;hTDP1 cells + 20 nM CPT, ATP luminescence, 48 h; Potency, µM (series often up to 46.2 µM), without a hit: at the top dose activity change, negative = growth inhibition, most hits filed as inhibitors; hit rate 12% among 420,000; AID 686979; further: nearly all actives have a fitted effect of over 55% in size
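Cell growth measured by CellTiter-Glo luminescence after a minimum 48 h, 37 C compound exposure with 20 nM CPT in Tdp1-knockout DT40 cells stably expressing hTDP1, seeded 400/well; qHTS titration format.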
ALOX12 inh = ALOX12 (human) lipoxygenase inhibition. P18054. purified 12hLO, xylenol orange hydroperoxide absorbance. Potency, µM (top dose mostly 108 µM), for the others: top-dose activity change, negative = inhibition, most hits filed as inhibitors. hit rate 1.1% among 580,000. AID 1671190
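Purified human 12hLO (150 nM final) in 25 mM Hepes, 0.01% Triton X-100, pH 7.0 was preincubated 15 min at room temperature with compound. Then 40 uM arachidonic acid was added, 30 min. Hydroperoxide was read by Fe-XO absorbance ratio 573/405 nm.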
VP16 counter = counter-screen for ROR gamma inhibitors: Gal4-VP16 reporter; Drosophila S2 Gal4-VP16 UAS-luciferase, luminescence, 20 h; Potency, µM (top dose mostly 53.6 µM), for the others: top-dose activity, negative = inhibition, hits mostly inhibitors; hit rate 3.5% among 310,000;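 further: Gal4-VP16 expression switched on by copper sulfate through the metallothionein promoter; nearly all actives have a fitted effect of over 50% in size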
RORgamma inh = inhibitors of mouse ROR gamma transcriptional activity | P51450 | Drosophila S2 Gal4-RORgamma UAS-luciferase reporter, 20 h | Potency, µM (highest dose often 53.6 µM), without a hit: at the top dose activity change, negative = inhibition, usual class: inhibitors | hit rate 5.4% among 310,000 | AID 2551; further: nearly all actives have a fitted effect of over 60% in size
Target sequence (P51450 whole entry, looked up, the tested form may be a part): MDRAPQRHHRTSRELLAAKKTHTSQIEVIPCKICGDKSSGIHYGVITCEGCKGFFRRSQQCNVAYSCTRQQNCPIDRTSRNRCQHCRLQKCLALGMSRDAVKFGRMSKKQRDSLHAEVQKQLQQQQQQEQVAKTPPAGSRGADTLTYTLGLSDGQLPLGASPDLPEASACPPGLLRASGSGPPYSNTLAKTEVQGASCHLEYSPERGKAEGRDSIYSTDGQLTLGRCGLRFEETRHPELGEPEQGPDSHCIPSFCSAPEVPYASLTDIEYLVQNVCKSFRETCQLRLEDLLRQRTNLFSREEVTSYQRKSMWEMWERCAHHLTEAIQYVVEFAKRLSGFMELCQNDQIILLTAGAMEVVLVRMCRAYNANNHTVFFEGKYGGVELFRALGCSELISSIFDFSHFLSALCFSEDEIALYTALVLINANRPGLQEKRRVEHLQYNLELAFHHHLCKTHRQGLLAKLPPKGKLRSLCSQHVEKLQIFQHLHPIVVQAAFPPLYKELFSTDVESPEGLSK
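Luminescence from a UAS-regulated Photinus luciferase reporter in stably transfected Drosophila Schneider cells is measured; decreased signal marks ROR gamma inhibition. Fusion expression is induced by 700 uM copper sulfate for 20 hr.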
* = called active by the depositor; ? = inconclusive; / = no result given; [ ] = dose if it differs, or a comment. Shown are actives, neighbours in structure and some others; about 15% of the full set was active somewhere. The call rests on the fitted dose curve; in most records, active means well fitted curve in the direction sought with a large enough effect; inconclusive means small, poorly fitted or top-dose-only effect, or another doubt; inactive means no such curve, though single readings can be large; an effect the other way counts as inactive or inconclusive. On the % scale 0 is the no-effect control and ±100 the full control effect; potency means the concentration at half of the fitted maximal effect.

SMILES | TDP1 cell noCPT | ELG1 repair inh | TDP1 cell CPT | ALOX12 inh | VP16 counter | RORgamma inh
CN(c1ccccc1)S(=O)(=O)c1cccc(C(=O)NCc2ccccc2CN2CCCC2)c1 | ? | 0% | ? | -13% | / | /
Cn1ccn(C(F)(F)C(F)Cl)c1=S (configuration not stated) | / | / | / | 5% | / | /
FC(F)(F)c1cccc(NC(=S)NCc2ccccc2)c1 | 23µM* | -3% | 21µM* | ? | 13µM* | 4.5µM*
c1ccc(CNc2ncnc3c2cnn3Cc2ccccc2)cc1 | 13µM* | -28% | 13µM* | 26% | -9% | 5%
CCSc1nnc([C@H](Cc2ccccc2)NC(=O)OC(C)(C)C)o1 | -3% | 7% | -4% | 0% | 16% | 12%
CCOc1cc(/C=C2\SC(=NC)N(C)C2=O)c(Br)cc1OC(C)=O | 21µM* | 4% | ? | 27% | ? | ?
CN(C)c1ccc(CNC(=O)C2CCN(C(=O)c3ccc(-n4ccc5ccccc54)s3)CC2)cc1 | 21µM* | / | 21µM* | 1% | / | /
Cc1noc2ncnc(N3CCCC(C(=O)Nc4cc(F)ccc4F)C3)c12 (configuration not stated) | 12µM* | / | 13µM* | -5% | / | /
Cc1ccc(S(=O)(=O)N2CCC3(CC2)N=C(c2cccs2)C(=O)N3)cc1 | / | / | / | -3% | / | /
NS(=O)(=O)c1ccc(CCNc2ncnc3sccc23)cc1 | 5.8µM* | ? | 7.3µM* | 2% | 4µM* | ?
Cc1cccc(N2C(=O)CC(Sc3ccccc3C(=O)O)C2=O)c1 (configuration not stated) | ? | 22% | ? | -23% | 5µM* | ?
CC(C)(C)OC(=O)N1CCC(c2c(C(=O)NCc3ccccc3)cnn2-c2cccc(F)c2)CC1 | 18µM* | / | ? | -24% | / | /
C[C@@]12C(=O)Nc3ccc(F)cc3C(=O)N1[C@H]1c3cc(Cl)ccc3OC[C@@H]1[C@@H]2c1ccccc1 | ? | -20% | ? | ? | / | /
Cc1ccc(-c2csc(=Nc3ccccc3)n2CCCO)cc1 | 10µM* | / | 16µM* | 45µM* | / | /
CCOC(=O)CSc1nnc(-c2ccccc2OC)o1 | -2% | -1% | 0% | -18% | -21% | -38%
COc1ccc(OCc2nc(C)c(CCO)c(=O)n2CC(=O)Nc2ccccc2Cl)cc1 | / | / | / | 19% | / | /
O=C(c1ccc(NC(=S)NCc2ccc(Cl)cc2)cc1)N1CCCCC1 | 23µM* | ? | ? | -11% | -16% | -1%
O=C(Nc1cnc2ccccc2c1)c1ccncc1 | ? | ? | ? | 5% | -41% | -20%
CCc1cc(Br)ccc1NC(=S)NCCc1ccccc1 | 21µM* | ? | ? | ? | 6.3µM* | 5µM*
CCC(C)c1ccc(S(=O)(=O)Nc2cccnc2)cc1 (configuration not stated) | 29µM* | ? | ? | ? | ? | ?
COc1ccc(C2(C(=O)c3ccccc3)C(=O)c3ccccc3C2=O)cc1 | -15% | ? | ? | / | 5% | -1%
Cc1cc(OCC(=O)Nc2cccc(S(=O)(=O)NC3=NCCCCC3)c2)ccc1Cl | 2.6µM* | -17% | ? | -14% | 19% | ?
O=C(c1cccc(Cl)c1)N1CCN(c2ccc3c(c2)C2CC3CCN2C(=O)OCc2ccccc2)CC1 (configuration not stated) | 15µM* | / | ? | ? | / | /
CCCCNC(=O)c1cn(CC)c2ccc(S(=O)(=O)N3CCCC3)cc2c1=O | -14% | ? | -22% | -23% | 5% | 9%
COc1cccc(-c2nc(NC(C)C)c3ccccc3n2)c1O | 21µM* | 5.2µM* | ? | ? | ? | ?
SMILES | TDP1 cell noCPT | ELG1 repair inh | TDP1 cell CPT | ALOX12 inh | VP16 counter | RORgamma inh
O=C(Cc1n[nH]c(=O)c2ccccc12)OCC(=O)c1ccc2c(c1)OCCO2 | 1.3µM* | ? | 0.92µM* | 0% | -1% | -26%
Cc1noc(C)c1S(=O)(=O)N1CCC2(CC1)CCC(O)(CN(C)C)CC2 | / | / | / | 55% | / | /
NC(=O)CCC(NC(=O)C1(c2ccccc2)CCCC1)C(N)=O (configuration not stated) | / | / | / | 2% | / | /
Cc1ccc(N2CC(c3noc(-c4cc(F)ccc4Cl)n3)CC2=O)cc1 (configuration not stated) | / | / | / | 2% | / | /
OCC1(CNCc2cccnc2)C[C@@H](O)[C@@H](O)C1 (some centres not stated) | / | / | / | 20µM* | / | /
COC(=O)Cn1c(N)[n+](Cc2ccccc2)c2ccccc21 | 0% | 0% | 7% | 4% | / | /
COc1ccc(CNC(=O)Nc2nc(C(N)CCc3ccccc3)cs2)cc1 (configuration not stated) | ? | / | ? | -3% | / | /
COC(=O)c1c(-c2ccc(N(C)C)cc2)oc2c1C(OC)CCC2 (configuration not stated) | 18µM* | / | ? | ? | / | /
COc1ccccc1NC(=O)/C=C/c1ccc2c(c1)OCO2 | ? | ? | 16µM* | 0% | -16%[10 µM] | 13%
N#Cc1c(-c2ccc(Cl)cc2)n(O)c2ccccc12 | 3.3µM* | / | 3.3µM* | / | / | /
Cc1cccc(C(=O)NCC(c2cccs2)N2CCCC2)n1 (configuration not stated) | / | / | / | 37% | / | /
CCOc1cc(CNC(=O)c2ncoc2-c2cccc(Cl)c2)ccc1OC | / | / | / | 8% | / | /
Cc1ccc(NC(=S)N2CCN(c3ccccn3)CC2)cc1C | -10% | -13% | -15% | 10% | 13µM* | ?
CCCn1cc(C(=O)n2nc(C)cc2C)c(S(=O)(=O)N2CCN(c3ccc(Cl)cc3)CC2)n1 | / | / | / | 3% | / | /
Cc1ccc2c(CSc3nc(N)cc(N)n3)cc(=O)oc2c1C | / | / | / | -18% | / | /
Cc1ccc(NC(=O)Cn2c(N3CCCCC3)nc(C)c(C)c2=O)cc1 | / | / | / | 27% | / | /
COc1cccc(NS(=O)(=O)c2ccc3c(c2)N(C(C)=O)CCO3)c1 | -24% | -10% | ? | 6% | -4% | 31%
Cc1ccc(Nc2cc(C)nc3ccccc23)c(C)c1 | 12µM* | / | 12µM* | 0% | / | /
O=C(Oc1ccc(Oc2ccccc2)cc1)C1CCCCC1 | / | / | / | 5% | / | /
O=C1c2ccccc2NC(c2ccc([N+](=O)[O-])cc2)N1O (configuration not stated) | 18µM* | ? | 21µM* | -24% | 3% | 11µM*
